{"source": "PubChem BioAssay", "note": "Active and inactive are the calls of the source.", "data": [{"tested_on": "XIP peptide (Xip251-270) binding", "assay": "small-molecule binders of XIP peptide, primary screen, biochemical, small-molecule microarray, fluorescence 635/667 nm, 0.1 µg/mL protein (AID 1182)", "conditions": "fluorescent protein binding, 635 nm, higher = more signal, called active from +8 up or from −8 down", "values": [{"smiles": "COC(=O)[C@H](C)NC(=O)CCC1CC(OC(=O)NCCc2ccc(F)cc2)CC2(CCCC(COC(=O)NCCOc3ccccc3)O2)O1", "note": "(stereo partly drawn)", "composite z-score": "2.99 (inactive)"}, {"smiles": "O=C1[C@H]2[C@H]3[C@H](O)[C@H](O)CC(=NOC[C@@H](O)COCc4ccco4)[C@@H]3CC[C@H]2C(=O)N1Cc1ccc2c(c1)OCO2", "composite z-score": "-0.0588 (inactive)"}, {"smiles": "CO[C@@H]1COC(=O)[C@@H]2CCCN2C(=O)[C@@H](C)COC(=O)CCC[C@H]1C", "composite z-score": "-0.0308 (inactive)"}, {"smiles": "CCOC(=O)CCN1C(=O)[C@H]2[C@H]3[C@H](O)[C@H](O)CC(=NO[C@@H]4O[C@H](CO)[C@@H](O)[C@H](O)[C@H]4O)[C@@H]3CC[C@H]2C1=O", "composite z-score": "0.557 (inactive)"}, {"smiles": "CSCC[C@@H]1NC(=O)CC=C[C@@H](C)COC(=O)[C@H](C)COC1=O", "composite z-score": "0.439 (inactive)"}, {"smiles": "C[C@@H](c1ccccc1)N1C(=O)[C@H]2[C@H]3[C@H](O)[C@H](O)CC(=NOCc4ccccc4)[C@@H]3CC[C@H]2C1=O", "composite z-score": "0.641 (inactive)"}, {"smiles": "CC[C@@H](c1ccccc1)n1c(=O)n2n(c1=O)[C@H]1[C@H](O)[C@@H]3O[C@@H]3C(=NOCc3ccccc3)[C@H]1CC2", "composite z-score": "0.265 (inactive)"}]}, {"tested_on": "XIP peptide (Xip251-270)", "assay": "small-molecule binders of XIP peptide, primary screen, biochemical, small-molecule microarray, fluorescence 635/667 nm, 0.5 µg/mL protein (AID 1183)", "conditions": "small-molecule microarray binding, fluorescence 635 nm; higher = more signal", "values": [{"smiles": "CC(CCN1CCCCc2nc(C)c(C)cc21)=NOC[C@@H](O)[C@H]1O[C@@H]2OC(C)(C)O[C@@H]2[C@H]1O", "composite z-score": 0.698}, {"smiles": "CCCC[C@H]1CN2[C@@H](CC[C@@H](C)[C@@H]2c2ccc(Br)cc2)C(=O)O1", "composite z-score": 0.476}, {"smiles": "COC(=O)CC=C[C@@H](C)[C@@H](C=NOC[C@@H](O)COCc1ccco1)NS(=O)(=O)c1ccc(C)cc1", "composite z-score": 0.239}, {"smiles": "O=C1CCCC=C1C(O)c1ccc([N+](=O)[O-])cc1", "note": "(stereo not drawn)", "composite z-score": 0.852}, {"smiles": "C[C@@H]1CC[C@@H](C(=O)O)N[C@H]1c1cccc(N2CCOCC2)c1", "composite z-score": -0.135}, {"smiles": "CC(C)=CCCC(C)=CCON=C1C[C@@H](O)[C@@H](O)[C@@H]2[C@@H]3C(=O)N(Cc4ccc5c(c4)OCO5)C(=O)[C@@H]3CC[C@@H]12", "composite z-score": 0.245}, {"smiles": "CC(C)=NO[C@H](C)c1cn([C@@H]2COC[C@H]2O)nn1", "composite z-score": 0.0358}, {"smiles": "C[C@@H]1CC[C@H]2C(=O)O[C@@H](CN=[N+]=[N-])CN2[C@H]1c1ccc(Br)cc1", "composite z-score": 0.688}, {"smiles": "COc1ccc(OC[C@@H]2CC3[C@@H](c4ccc(Br)cc4)[C@H](C)CC[C@H]3C(=O)O2)cc1", "note": "(stereo partly drawn)", "composite z-score": 0.659}, {"smiles": "CC(=O)OC[C@H]1O[C@H](CC=NO[C@@H](C)c2cn([C@H](CO)Cc3ccccc3)nn2)C=C[C@@H]1OC(C)=O", "composite z-score": 0.361}, {"smiles": "CON=C(C)CCN1CCCc2nc(C)c(C)cc21", "composite z-score": 0.428}, {"smiles": "O=C1[C@H]2[C@H]3[C@H](O)[C@H](O)CC(=NOC[C@@H](O)COCc4ccco4)[C@@H]3CC[C@H]2C(=O)N1C1CCCCC1", "composite z-score": 0.306}, {"smiles": "CC(C)CN1CCc2nc(-c3ccccc3)c3c(c2C1)CO[C@@H](C)C3", "composite z-score": 0.687}, {"smiles": "CO[C@@H](C1CCCCC1)[C@@H](C)[C@H](OCc1cccc(Br)c1)[C@@H](C)CO", "composite z-score": -0.0791}, {"smiles": "CCCNC(=O)OC[C@H]1O[C@H](CCON=C[C@@H](NS(=O)(=O)c2ccc(C)cc2)[C@H](C)C=CCC(=O)OC)C=C[C@@H]1Oc1ccc(OC)cc1", "composite z-score": -0.501}, {"smiles": "CC(C)CON=C1C[C@@H](O)[C@@H](O)[C@@H]2[C@@H]3C(=O)N([C@@H](C)c4ccccc4)C(=O)[C@@H]3CC[C@@H]12", "composite z-score": -0.344}, {"smiles": "CCOC(=O)CCN1C(=O)[C@H]2[C@H]3[C@H](O)[C@H](O)CC(=NO[C@@H]4O[C@H](CO)[C@@H](O)[C@H](O)[C@H]4O)[C@H]3CC[C@H]2C1=O", "composite z-score": 0.405}, {"smiles": "CCN1C(C)=C(C(=O)OC)[C@@H](c2ccccc2)N2C(=O)[C@](O)(C(=O)OC)CC(C(C)=O)=C12", "composite z-score": -0.218}, {"smiles": "O=C1CCCC=C1C(O)COCc1ccccc1", "note": "(stereo not drawn)", "composite z-score": 0.269}, {"smiles": "CCOC(=O)[C@H](Cc1ccccc1)NC(=O)CCC1CC(OC(=O)NCc2cccc3ccccc23)CC2(CCCC(COC(=O)NCCOc3ccccc3)O2)O1", "note": "(stereo partly drawn)", "composite z-score": 0.512}, {"smiles": "C[C@@H](c1ccccc1)N1C(=O)[C@H]2[C@H]3[C@H](O)[C@H](O)CC(=NNC(=O)OCc4ccccc4)[C@@H]3CC[C@H]2C1=O", "composite z-score": 0.209}, {"smiles": "CC(CCN1CCCc2nc(C)c(C)cc21)=NOC[C@@H](C)[C@H](OCc1ccccc1)C(C)C", "composite z-score": 0.548}, {"smiles": "CON=C(C)CCN1CCCCc2nc(C)c(C)cc21", "composite z-score": 0.49}, {"smiles": "CCCNC(=O)OC[C@H]1O[C@H](CCON=C2C[C@@H](O)[C@@H](O)[C@@H]3[C@@H]4C(=O)N(CC)C(=O)[C@@H]4CC[C@@H]23)C=C[C@@H]1Oc1ccc(OC)cc1", "composite z-score": 0.696}, {"smiles": "CCOC(=O)[C@H](CC(C)C)NC(=O)CCC1CC(OC(=O)NCc2ccc3c(c2)OCO3)CC2(CCCC(COC(=O)NCCC(C)C)O2)O1", "note": "(stereo partly drawn)", "composite z-score": 0.842}, {"smiles": "COC(=O)[C@H](C)NC(=O)CCC1CC(OC(=O)NCCc2ccc(F)cc2)CC2(CCCC(COC(=O)NCCc3ccccc3OC)O2)O1", "note": "(stereo partly drawn)", "composite z-score": 0.341}, {"smiles": "CC(CCN1CCCc2nc(C)c(C)cc21)=NO[C@H](C)c1cn([C@@H]2COC[C@H]2O)nn1", "composite z-score": 0.588}, {"smiles": "CON=C1c2cc(OC)ccc2O[C@H](c2cccc(OC)c2)[C@H]1O", "composite z-score": 0.464}, {"smiles": "O=C1C2=CC[C@H]3C(=O)N(Cc4ccccc4)C(=O)[C@H]3[C@H]2[C@H](O)[C@@H]2O[C@H]12", "composite z-score": -0.194}, {"smiles": "COC(=O)[C@H](C)NC(=O)CCC1CC(OC(=O)NCCc2ccc(F)cc2)CC2(CCCC(COC(=O)NCCOc3ccccc3)O2)O1", "note": "(stereo partly drawn)", "composite z-score": 0.536}, {"smiles": "O=C1[C@H]2[C@H]3[C@H](O)[C@H](O)CC(=NOC[C@@H](O)COCc4ccco4)[C@@H]3CC[C@H]2C(=O)N1Cc1ccc2c(c1)OCO2", "composite z-score": 0.265}, {"smiles": "CO[C@@H]1COC(=O)[C@@H]2CCCN2C(=O)[C@@H](C)COC(=O)CCC[C@H]1C", "composite z-score": 0.143}, {"smiles": "CCOC(=O)CCN1C(=O)[C@H]2[C@H]3[C@H](O)[C@H](O)CC(=NO[C@@H]4O[C@H](CO)[C@@H](O)[C@H](O)[C@H]4O)[C@@H]3CC[C@H]2C1=O", "composite z-score": 0.632}, {"smiles": "CSCC[C@@H]1NC(=O)CC=C[C@@H](C)COC(=O)[C@H](C)COC1=O", "composite z-score": 0.8}, {"smiles": "C[C@@H](c1ccccc1)N1C(=O)[C@H]2[C@H]3[C@H](O)[C@H](O)CC(=NOCc4ccccc4)[C@@H]3CC[C@H]2C1=O", "composite z-score": 0.169}, {"smiles": "CC[C@@H](c1ccccc1)n1c(=O)n2n(c1=O)[C@H]1[C@H](O)[C@@H]3O[C@@H]3C(=NOCc3ccccc3)[C@H]1CC2", "composite z-score": 0.539}]}]}
